A selection: hits, their analogues and other compounds. The true share with any hit is near 31%.
CYP2C19 inhib – blockers of cytochrome P450 2C19 activity – biochemical, luminescence, ADME assay, primary screen; AID 778, 2007; 21% of 96,000 active; CYP2C19 Supersomes, luciferin-H EGE luminescence, 30 min; inhibition, % at 5 µM; P33261;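 active = CYP2C19 inhibition above a set limit at 5 µM in the primary screen, cut at about 50% in these data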;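 note: plate controls were negative control wells for no effect and 2.5 mM tranylcypromine positive control for full effect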
CYP2C9 activ – human CYP2C9 activators, primary screen, biochemical, luminescence | Cytochrome P450 2C9 (Homo sapiens), P11712 | recombinant CYP2C9, luciferin-H conversion; active compounds read high; factor 1 = untreated enzyme, 0 = blocked | activation factor at 5 µM | 1.4% of 96,000 active;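 active = activation factor of 2 or more for CYP2C9 at a 5 µM dose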;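 note: 0 = sulfaphenazole-blocked wells and 1 = vehicle-only wells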
Target sequence (P11712 whole entry, looked up): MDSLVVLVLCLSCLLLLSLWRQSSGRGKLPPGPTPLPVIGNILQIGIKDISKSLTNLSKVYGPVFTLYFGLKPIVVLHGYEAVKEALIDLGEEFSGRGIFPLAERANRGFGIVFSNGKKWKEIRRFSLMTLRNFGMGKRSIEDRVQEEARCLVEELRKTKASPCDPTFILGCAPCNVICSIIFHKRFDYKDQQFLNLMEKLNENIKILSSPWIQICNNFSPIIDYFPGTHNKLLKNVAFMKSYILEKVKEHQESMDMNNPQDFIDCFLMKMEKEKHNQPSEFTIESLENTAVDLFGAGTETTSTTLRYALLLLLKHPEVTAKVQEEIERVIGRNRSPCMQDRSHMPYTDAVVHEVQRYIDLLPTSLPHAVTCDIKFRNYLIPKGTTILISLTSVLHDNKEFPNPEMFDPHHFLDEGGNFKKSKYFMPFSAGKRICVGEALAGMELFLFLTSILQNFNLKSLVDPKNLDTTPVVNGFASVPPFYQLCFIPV
CYP2C9 inh – blockers of cytochrome P450 2C9 activity – biochemical, luminescence, ADME assay, primary screen | CYP2C9 Supersomes, luciferin-H conversion | inhibition, % at 5 µM | 20% of 96,000 active | AID 777, 2007;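 active = blocking of liver enzyme CYP2C9 beyond about 50% at 5 µM, limit read from the data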
CYP2C19 act – human CYP2C19 activators, primary screen, biochemical, luminescence | Cytochrome P450 2C19 (Homo sapiens), P33261 | recombinant CYP2C19, luciferin-H EGE luminescence; active compounds read high; 0 = fully inhibited enzyme, 1 = untreated enzyme | activation factor at 5 µM | 96,000 tested, under 10 active | AID 1025, 2008;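 active = activation factor of at least 2 at 5 µM in the primary screen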;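 note: 0 = wells with 2.5 mM tranylcypromine and 1 = vehicle-only wells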
An asterisk follows results filed as active.

SMILES | CYP2C19 inhib | CYP2C9 activ | CYP2C9 inh | CYP2C19 act
Cn1cnnc1SCNC(=O)C(F)(F)F | -3.4 | 0.7 | 25.3 | 1
CCn1c(SCc2nc(-c3ccc(OC)c(OC)c3)no2)nnc1-c1cccs1 | 22.8 | 0.7 | 29.4 | 0.8
N#C/C(=C\c1cn(-c2ccccc2)nc1-c1cccnc1)c1nnc2n1CCCCC2 | 58.9* | 0.1 | 93.3* | 0.4
Cn1cc(Br)c(C(=O)NC2CCCCC2)n1 | 25.8 | 1.3 | -28.5 | 0.7
COc1ccccc1C1CN(c2ccc(F)cc2F)N=C1c1cccs1 (stereo not drawn) | 69.9* | 0.1 | 91.2* | 0.3
O=C(/C=C/c1ccccc1)c1ccccn1 | 51.2* | 0.7 | 27.2 | 0.5
CCOC(=O)N1CCC(NC(=O)c2ccc3c(=O)n4c(nc3c2)CCCC4)CC1 | 2.0 | 0.7 | 29.3 | 1
O=C(Nc1nc2ccccc2s1)c1cnccn1 | 65.4* | 0.7 | 29.3 | 0.3
O=C1NCCN1C(=O)C12CC3CC(CC(C3)C1)C2 | 8.8 | 0.8 | 22.3 | 0.9
COc1cccc(-c2csc(NC(C)=O)n2)c1 | 27.1 | 0.8 | 23.5 | 0.7
C#CCOc1ccc(Br)cc1/C=N/O | 64.2* | 0.3 | 65.8* | 0.4
Cc1cccc(CSC2=CS(=O)(=O)c3ccccc3N2)c1 | 53.9* | 0.4 | 63.7* | 0.5
O=C(NCCCn1ccnc1)c1cc(C(=O)C2CC2)c[nH]1 | 56.5* | 0.4 | 60.9* | 0.4
Cn1c2c(c(=O)n(C)c1=O)CN(CCN1CCNCC1)CN2 | -18.2 | 1 | -1.0 | 1.2
Cc1ccc(CCNC(=O)C2CCCN(S(=O)(=O)c3cccs3)C2)cc1 (stereo not drawn) | 12.7 | 0.3 | 72.4* | 0.9
O=C(NC1CCCCC1)c1ccc(Cn2cc(Cl)cn2)cc1 | -0.9 | 0.7 | 27.4 | 1
CCOC(=O)c1ccc(NC(=O)Cn2nnc(-c3ccccc3)n2)cc1 | -2.8 | 0.7 | 30.6 | 1
Cc1ccc(-c2ccc(=O)n(CC(=O)N3CCN(c4cccc(C)c4)C(C)C3)n2)cc1 (stereo not drawn) | 26.8 | 0.8 | 18.7 | 0.7
COc1ccc(NC(=O)CSc2nc3ccccc3cc2Cc2ccccc2)cc1 | 85.2* | 0.7 | 33.2 | 0.1
COc1cccc(C(=O)Nc2ccccc2C(=O)N2CCCC2)c1 | 53.6* | 1.1 | -8.1 | 0.5
COc1ccccc1CNC(=O)C1CCN(S(=O)(=O)c2c(C)noc2C)CC1 | -0.2 | 2* | -99.1 | 1
COc1ccc(OC)c(NC(=O)CSC2=C(C#N)C(c3ccco3)C3=C(CCCC3=O)N2)c1 (stereo not drawn) | 83.9* | 0.1 | 86.2* | 0.2
Cc1ccc(C(=O)c2c(NC(=O)c3ccccc3C)sc(C)c2C)cc1 | 30.4 | 0.2 | 78.1* | 0.7
Cc1cc(C)cc(-n2ccnc2SCC(=O)Nc2ccc3c(c2)OCCO3)c1 | 22.7 | 0.6 | 42.4 | 0.8
Cc1ccccc1Oc1ccc(S(=O)(=O)NCCC(=O)O)cc1 | -6.0 | 0.6 | 43.9 | 1.1
SMILES | CYP2C19 inhib | CYP2C9 activ | CYP2C9 inh | CYP2C19 act
Cn1c(N)c(C(=O)NCc2ccccc2Cl)sc1=S | 33.6 | 0.5 | 47.8 | 0.7
CCc1nn(CC(=O)O)c(=O)c2ccccc12 | -6.6 | 1 | 4.5 | 1.1
CCN(CC(=O)NC1CCS(=O)(=O)C1)C(=O)C(c1ccccc1)c1ccccc1 (stereo not drawn) | 4.9 | 0.9 | 7.3 | 1
O=S(=O)(c1cccs1)N1CCCc2cccc(O)c21 | 65.9* | 2.9* | -194.2 | 0.3
COC(=O)CNC(=O)CN1C(=O)N(c2ccc(Cl)cc2)C(N(O)C(=O)Nc2ccc(Cl)cc2)C1(C)C (stereo not drawn) | 32.9 | 0.8 | 20.8 | 0.7
O=C(CCC1N=C2c3ccccc3N=C(SCc3ccc(F)cc3)N2C1=O)NCc1ccco1 (stereo not drawn) | 28.3 | 0.4 | 64.6* | 0.7
O=C(NNC(=O)c1sccc1-n1cccc1)c1ccc(Cl)cc1 | 6.1 | 2.7* | -170.8 | 0.9
Cc1cccc(OCCCC(=O)Nc2ccc(N3CCCCC3)cc2)c1C | -1.3 | 0.9 | 8.5 | 1
O=C(CC1CCCC1)Nc1nnc(C2CC2)s1 | 52.5* | 0.8 | 17.1 | 0.5
Cc1oc2c(c1C(=O)NCCO)CCCC2 | -3.1 | 1 | -1.8 | 1
O=C(Cn1c(NCCO)nc2ccccc21)NCCc1ccc(F)cc1 | 17.2 | 1 | -1.8 | 0.8
COc1ccc(S(=O)(=O)N2CCC(N3CCCCC3)CC2)cc1 | 7.6 | 1.1 | -6.6 | 0.9
Cn1cccc1C(=O)NC(=O)COC(=O)CC12CC3CC(CC(Br)(C3)C1)C2 | -10.3 | 0.8 | 21.6 | 1.1
CCOC(=O)c1c(NS(C)(=O)=O)sc2c1CCC(C)C2 (stereo not drawn) | 30.8 | 0.4 | 57.1* | 0.7
CCOCCn1c(SCc2ccc(C)cc2)nc2c1c(=O)[nH]c(=O)n2C | 69.5* | 0.7 | 34.3 | 0.3
CCCc1cc(=O)[nH]c(Nc2cc(OC)ccc2OC)n1 | 2.9 | 0.6 | 43.0 | 1
O=C(NCCN1C(=O)CSC1=O)C1CC(=O)N(c2ccccc2)C1 (stereo not drawn) | 14.5 | 0.9 | 7.1 | 0.9
O=C(CSc1ncn(-c2ccccc2)n1)N1CCc2ccccc21 | 26.7 | 0.9 | 7.3 | 0.7
COc1ccc2nc(NC(=O)CCNS(=O)(=O)c3ccc4c(c3)oc(=O)n4C)sc2c1 | 6.3 | 1.1 | -6.6 | 0.9
COc1ccc(S(=O)(=O)Nc2cc(C)ccn2)cc1 | 34.2 | 1.1 | -12.7 | 0.7
COc1ccc(C2SCCN2S(=O)(=O)c2ccc(F)cc2)cc1OC (stereo not drawn) | 55.8* | 1.8 | -81.6 | 0.4
NC(=O)C1CCN(C(=O)c2cc3ccccn3n2)CC1 | -14.3 | 1.1 | -13.3 | 1.1
O=C1CC(c2ccccc2)n2nc(N3C(=O)CCC3=O)nc2N1 (stereo not drawn) | -8.4 | 1 | 1.0 | 1.1
CCOc1ccc(/C=C/C(=O)Nc2ccc(OC)cc2[N+](=O)[O-])cc1 | 9.5 | 2.4* | -144.8 | 0.9
Cn1c(C(=O)NCCCN2CCOCC2)cc2c(=O)n(C)c3ccccc3c21 | 13.8 | 0.9 | 5.9 | 0.9
SMILES | CYP2C19 inhib | CYP2C9 activ | CYP2C9 inh | CYP2C19 act
COc1ccc(N(CC(=O)NC(C)C)S(=O)(=O)c2ccc(NC(C)=O)cc2)cc1 | 88.1* | 0.1 | 93.4* | 0.1
COc1ccc(-n2cnnc2SCC(=O)N2CCN(S(=O)(=O)c3ccccc3)CC2)cc1 | 44.4 | 0.6 | 42.4 | 0.6
CCOc1ccc(NS(=O)(=O)c2ccc(NS(=O)(=O)c3ccc(SC)cc3)cc2)cc1 | 34.9 | 0.1 | 86.8* | 0.7
C=CCn1c(N)c(C(=O)N2CCOCC2)sc1=S | 45.7 | 0.3 | 70.1* | 0.5
COC(=O)c1ccc(NC(=O)CN(c2ccc(OC)cc2)S(C)(=O)=O)cc1 | 15.4 | 0.3 | 66.9* | 0.8
CCOc1cccc(Oc2ncccc2C(=O)/C(C#N)=C/N(C)C)c1 | 41.6 | 0.7 | 27.2 | 0.6
CC(=O)N1c2ccccc2N(Cc2ccc(C)cc2C)C(=O)C1(C)C | 95.0* | 0.2 | 81.2* | 0.1

Screening results from PubChem BioAssay.
